Source: PubChem BioAssay
An excerpt weighted towards active compounds, which were near 7.4% of everything screened.
NPC1 prom act: activators of NPC1 promoter; Huh7 NPC1 promoter luciferase reporter, 24 h; 320,000 compounds, 2.4% hits; Potency, µM (series often up to 9.22 µM), without a hit: at the highest dose activation, usual class: activators; AID 485313; also: % of control where 0% means no effect; nearly all actives have a fitted effect of over 60% in size
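Stably transfected Huh7 (NPC1 promoter→luciferase), 1500 cells/well in Opti-MEM + 10% FBS, 2 h settle, then compound 24 h at 37 °C. Luminescence after 10 min with Amplite reagent.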
Rab9 promoter act: activates the Rab9 promoter | Huh7 Rab9 promoter-luciferase reporter, luminescence, 24 h | Potency, µM (titrated, usually from 9.22 µM), for the others: at the top dose activation, negative = inhibition, actives largely listed as activators | 320,000 compounds, 2.8% hits | AID 485297; also: % of control where 0% means no effect; nearly all actives have a fitted effect of over 60% in size
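Luciferase signal after 10 min detection reagent at ambient indicates Rab9 promoter upregulation; stably transfected Huh7 cells were treated 24 h with compound in DMSO at 37 °C, 5% CO2.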
FLuc counter: counter-screen for miR-21 project: firefly luciferase inhibitors or activators; P08659; purified FLuc, Km substrates, luminescence inhibition; Potency, µM (series often up to 57.5 µM), without a hit: top-dose activity change, negative = inhibition, most hits filed as inhibitors; 360,000 compounds, 6.9% hits;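 also: plate controls were vehicle for no effect and reference inhibitor for full effect; nearly all actives have a fitted effect of over 55% in size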
Target sequence (P08659 whole entry, looked up): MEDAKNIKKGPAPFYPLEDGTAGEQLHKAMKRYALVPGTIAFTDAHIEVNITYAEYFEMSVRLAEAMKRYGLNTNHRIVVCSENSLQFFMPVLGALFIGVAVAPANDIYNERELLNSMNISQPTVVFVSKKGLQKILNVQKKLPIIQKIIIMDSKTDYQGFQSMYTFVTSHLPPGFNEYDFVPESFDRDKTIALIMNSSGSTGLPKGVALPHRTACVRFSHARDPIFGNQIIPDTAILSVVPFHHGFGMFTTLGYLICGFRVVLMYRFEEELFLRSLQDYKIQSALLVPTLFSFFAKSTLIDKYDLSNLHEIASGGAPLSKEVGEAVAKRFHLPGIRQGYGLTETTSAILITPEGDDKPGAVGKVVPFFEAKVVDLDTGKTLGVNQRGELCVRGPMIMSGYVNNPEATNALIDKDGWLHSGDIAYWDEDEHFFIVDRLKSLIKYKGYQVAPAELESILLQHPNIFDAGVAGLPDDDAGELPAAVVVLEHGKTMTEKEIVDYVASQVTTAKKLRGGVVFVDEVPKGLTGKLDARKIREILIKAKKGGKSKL
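Purified P. pyralis luciferase, 10 nM final, with Km-level 10 uM D-luciferin and 10 uM ATP in 50 mM Tris acetate pH 7.5, 10 mM Mg acetate, 0.01% Tween-20, 0.05% BSA; 6-point qHTS titration about 60 µM downward; luminescence read.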
SMN2 splice enh: SMN2 splice variant enhancement; AID 1458; Potency, µM (series often up to 46.1 µM), without a hit: top-dose activity change, positive = activation, most hits filed as activators; HEK293 SMN2-luciferase splicing reporter, luminescence, 30-36 h; 210,000 compounds, 2.8% hits; also: % of control where 0% means no effect; nearly all actives have a fitted effect of over 55% in size
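HEK293 cells carry an SMN2 minigene-luciferase reporter in which exon 7 inclusion puts luciferase in frame. Cells were seeded at 2000 cells/well, attached for 10-12 hours, then exposed to compounds for 30-36 hours at 37C before ONE-Glo luminescence.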
Luc counter: blocks Kinase-Glo luciferase, a counter-screen artifact. Q27757. Kinase-Glo luciferase, ATP luminescence, 8 min. Potency, µM (series often up to 38.3 µM), without a hit: at the top dose activity change, negative = inhibition, actives largely listed as inhibitors. 200,000 compounds, 0.28% hits. AID 1379; also: % is scaled to controls: 0 for no effect and ±100 for the full control effect; nearly all actives have a fitted effect of over 60% in size
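Luminescence was the read-out, taken after 8-minute incubation at ambient temperature. Luciferase turned over luciferin with 10 uM ATP in imidazole pH 7.2 buffer containing KCl, MgCl2, Tween 20 and BSA.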
ELG1 genotoxic: genotoxicity induction in ELG1-luciferase HEK293T cells | HEK293T ELG1-luciferase reporter, luminescence, 16 h | Potency, µM (top dose mostly 46 µM), without a hit: top-dose activity change, positive = activation, hits mostly activators | 330,000 compounds, 1.3% hits | AID 504466; also: % of control where 0% means no effect; nearly all actives have a fitted effect of over 60% in size
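HEK293T cells expressing luciferase-tagged ELG1 were treated with compound or DMSO for 16 hr at 37°C. Luciferase activity was then read after 30 min with ONE-Glo at room temperature; rising signal flags genetic stress.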
* marks the source's active call; other numbers are inactive results; [ ] = dose if it differs, or a comment. Calls follow the shape of the dose curve; as a rule, active = well fitted curve in the direction sought with a large enough effect; inconclusive = small, poorly fitted or top-dose-only effect, or another doubt; inactive = no such curve, though single readings can be large; an effect the other way counts as inactive or inconclusive. Potency is read from the fitted curve at half-maximal effect.

Screening CSc1ccc(-c2nnn(Cc3ccc(C)cc3)n2)cc1 returned NPC1 prom act inconclusive, Rab9 promoter act inconclusive, FLuc counter 10.7µM*, SMN2 splice enh 17.5%, Luc counter 13.9% and ELG1 genotoxic inconclusive.
`COc1ccc(C(=O)OCn2nnc3ccccc3c2=O)cc1OC` gave NPC1 prom act -11.7%, Rab9 promoter act -0.6%, FLuc counter 1.9%, SMN2 splice enh 9.0%, Luc counter 0.5% and ELG1 genotoxic 1.4%.
CCS(=O)(=O)c1ccc2oc(Nc3cc(C)cc(C)c3)nc2c1 was read as NPC1 prom act 0.5%, Rab9 promoter act -1.6%, FLuc counter -5.8%, SMN2 splice enh -34.3%, Luc counter -0.1% and ELG1 genotoxic -0.6%.
Screening CNc1nc(-c2ccc3c(c2)CCN3C(=O)c2cccc(F)c2)cs1 returned NPC1 prom act inconclusive, Rab9 promoter act 2µM*, FLuc counter 4.78µM* and ELG1 genotoxic -0.5%.
For CN1CCc2nc(NC(=O)COc3ccc4ccccc4c3)sc2C1 the results were NPC1 prom act -3.0%, Rab9 promoter act 0.4%, FLuc counter 1.6%, SMN2 splice enh -71.9%, Luc counter 1.2% and ELG1 genotoxic -20.2%.
`COc1ccc(C(=O)CSc2ncnc3nc[nH]c23)cc1` gave NPC1 prom act -2.1%, Rab9 promoter act -5.8%, FLuc counter inconclusive and ELG1 genotoxic -6.3%.
O=C1c2ccccc2NC(c2ccc(-c3cccs3)o2)N1O (stereo not given) was read as NPC1 prom act 9.5%, Rab9 promoter act 0.9%, FLuc counter 12µM* and ELG1 genotoxic inconclusive.
COc1cccc(-c2cc(C(=O)Nc3cccnc3)c3ccccc3n2)c1 was read as NPC1 prom act -0.2%, Rab9 promoter act 3.8%, FLuc counter 26.9µM* and ELG1 genotoxic -14.1%.
Cc1ccc(C(C(=O)NC2CCCCC2)N(Cc2cccnc2)C(=O)C2COc3ccccc3O2)o1 (stereo not given) was read as NPC1 prom act inconclusive, Rab9 promoter act 1.26µM*, FLuc counter 9.0%, SMN2 splice enh 17.5%, Luc counter -7.9% and ELG1 genotoxic -5.8%.
Screening Nc1nc2c(nc(Br)n2C2OC3COP(=O)(O)O[C@@H]3C2O)c(=O)[nH]1 (stereo not given in full) returned NPC1 prom act -3.9%[46.1 µM] and Rab9 promoter act 1.9%[46.1 µM].
For Cc1ccc(OCC(=O)Nc2ccc3nc(SCC(=O)N4CCOCC4)sc3c2)cc1C the results were FLuc counter 0.8%.
For O=C(c1ccco1)N1CCN(C(=O)c2ccc(COc3ccc4c(c3)CCC4)o2)CC1 the results were NPC1 prom act 18.6%, Rab9 promoter act inconclusive, FLuc counter inconclusive, SMN2 splice enh 14.1%, Luc counter -4.7% and ELG1 genotoxic -6.7%.
Screening CCc1ccc(C2c3c(-c4ccccc4O)n[nH]c3C(=O)N2Cc2cccnc2)cc1 (stereo not given) returned FLuc counter -6.4% and SMN2 splice enh 2.6%.
Screening CC1CCN(S(=O)(=O)c2ccc3c(c2)oc(=O)n3CC(=O)N2CCCCC2)CC1 returned FLuc counter -3.7% and SMN2 splice enh -3.3%.
Screening Cc1cc2oc3c(c(=O)c2cc1C)C(c1ccc(C(C)C)cc1)N(c1nc(C)c(C)s1)C3=O (stereo not given) returned FLuc counter 0.8% and SMN2 splice enh 4.9%.
O=C(Nc1cccc(-c2ccc(N3CCCCC3)nn2)c1)C(F)(F)F was read as NPC1 prom act 0.282µM*, Rab9 promoter act 0.794µM*, FLuc counter 1.35µM* and ELG1 genotoxic inconclusive.
Screening COc1ccc(-c2csc3c2[N+]2=CCC=C2C3=O)cc1 returned SMN2 splice enh -12.8%[9.22 µM] and Luc counter -1.0%[7.66 µM].
`CC1=C/C(=C\c2ccc3c(c2)OCO3)C(=O)S1` gave NPC1 prom act -5.8%, Rab9 promoter act -0.6%, FLuc counter 19µM*, SMN2 splice enh -8.5%, Luc counter -4.2% and ELG1 genotoxic -2.4%.
Screening O=C(/C=C/c1ccc(F)cc1)Nc1nc2ccccc2[nH]1 returned NPC1 prom act 1.26µM*, Rab9 promoter act 0.631µM*, FLuc counter inconclusive, SMN2 splice enh 11.2µM*, Luc counter 0.3% and ELG1 genotoxic inconclusive.
COc1ccc(N2CC(NC(=O)c3cccs3)CC2=O)cc1OC (stereo not given) was read as FLuc counter 1.0%.
